Screens (PubChem BioAssay)
HT1080-NT tox = kills 2HG-producing HT-1080-NT fibrosarcoma cells; HT-1080-NT fibrosarcoma viability, CellTiter-Glo ATP luminescence, 48 h; Potency, µM (series often up to 46.1 µM), actives largely listed as cytotoxic; actives 1.6% (n = 360,000);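 also: NT is the 2HG producing partner of a matched IDH1 knockdown line; nearly all actives have a fitted effect of over 55% in size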
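750 cells/well, RPMI + 5% FBS; 2 h settle, compound pin-transfer, 48 h at 37 degrees C. CellTiter-Glo 10 min RT, luminescence. Normalized to DMSO and media-only wells.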
12-LOX inh = inhibitors of human 12S-lipoxygenase ALOX12; P18054; purified 12hLO, xylenol orange hydroperoxide absorbance; Potency, µM (highest dose often 108 µM), usual class: inhibitors; actives 1.1% (n = 580,000); AID 1671190
Target sequence (P18054 whole entry, looked up): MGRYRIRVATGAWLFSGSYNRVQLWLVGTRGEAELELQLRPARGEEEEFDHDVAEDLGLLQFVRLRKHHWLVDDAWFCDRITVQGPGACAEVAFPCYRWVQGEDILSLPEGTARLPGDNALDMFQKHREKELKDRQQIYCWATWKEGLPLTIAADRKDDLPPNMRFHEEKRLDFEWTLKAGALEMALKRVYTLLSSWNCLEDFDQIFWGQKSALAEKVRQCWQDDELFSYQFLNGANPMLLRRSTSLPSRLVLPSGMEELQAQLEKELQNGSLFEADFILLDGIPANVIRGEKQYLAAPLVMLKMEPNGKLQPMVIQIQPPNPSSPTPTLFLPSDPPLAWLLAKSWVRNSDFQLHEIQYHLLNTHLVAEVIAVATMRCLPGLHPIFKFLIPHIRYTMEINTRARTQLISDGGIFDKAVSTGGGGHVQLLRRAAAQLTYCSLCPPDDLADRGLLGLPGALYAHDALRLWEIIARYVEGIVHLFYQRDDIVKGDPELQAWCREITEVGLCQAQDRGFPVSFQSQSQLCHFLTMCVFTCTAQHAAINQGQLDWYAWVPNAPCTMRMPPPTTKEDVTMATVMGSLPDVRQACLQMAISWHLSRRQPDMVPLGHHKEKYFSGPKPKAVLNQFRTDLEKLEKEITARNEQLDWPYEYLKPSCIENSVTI
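Purified human 12hLO (150 nM final) in 25 mM Hepes, 0.01% Triton X-100, pH 7.0 was preincubated 15 min at room temperature with compound. Then 40 uM arachidonic acid was added, 30 min. Hydroperoxide was read by Fe-XO absorbance ratio 573/405 nm.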
HT1080 IDH1KD tx = toxicity to HT-1080 IDH1 knockdown cells (counter line) | Potency, µM (series often up to 46.1 µM), hits mostly cytotoxic | HT-1080 IDH1 knockdown viability, ATP luminescence, 48 h | actives 2% (n = 360,000)
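IDH1KD HT-1080 cells, 750/well, RPMI + 5% FBS; compound pinned after 2 h settling; 48 h, 37 °C; CellTiter-Glo luminescence; % activity normalised to DMSO and no-cell wells; curves fitted, classed by r2 and efficacy.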
DT40 TDP1 CPT = DT40-hTDP1 cell growth loss with CPT. Potency, µM (highest dose often 46.2 µM), hits mostly inhibitors. actives 12% (n = 420,000). chicken DT40 Tdp1-/-;hTDP1 cells + 20 nM CPT, ATP luminescence, 48 h; also: nearly all actives have a fitted effect of over 55% in size
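Cell growth measured by CellTiter-Glo luminescence after a minimum 48 h, 37 C compound exposure with 20 nM CPT in Tdp1-knockout DT40 cells stably expressing hTDP1, seeded 400/well; qHTS titration format.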
IL1B secr inh = inhibitors of inflammasome signaling (IL-1 beta secretion); AID 743279; THP-1 LPS/ATP IL-1B secretion, AlphaLISA, 16 h; active compounds read low; actives 4.7% (n = 360,000); activity change, % at 57.5 µM; in the data active = activity change below about -50%; inconclusive = mostly about -30% to -49%
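Secreted IL-1B measured by AlphaLISA bead assay after 16 h compound exposure of THP-1 cells; compounds (final up to 57.5 uM) added 1 h before LPS (250 ng/mL) and ATP (1.25 mM) stimulation; lower signal means less secretion.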
TDP1 cell noCPT = qHTS for Inhibitors of human tyrosyl-DNA phosphodiesterase 1 (TDP1): qHTS in cells in absence of CPT; DT40 Tdp1-/- hTDP1 cells, no CPT, ATP luminescence, 48 h; Potency, µM (series often up to 46.2 µM), usual class: inhibitors; actives 15% (n = 420,000); also: nearly all actives have a fitted effect of over 55% in size
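Camptothecin absent (DMSO only). Human TDP1-complemented DT40 knockout cells, 400 cells/well, 37 °C for minimum 48 hr; ATP measured via CellTiter-Glo, 30 min dark incubation, luminescence.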
Hits are given with their value; i = inactive; ? = inconclusive; nt = no result given; [ ] = another dose, or the depositor's remark. Many of the other results were omitted from the sample, so hits are more common in it than they were. Unless noted, calls follow the shape of the dose curve; as a rule, active = well fitted curve in the direction sought with a large enough effect; inconclusive = small, poorly fitted or top-dose-only effect, or another doubt; inactive = no such curve, though single readings can be large; an effect the other way counts as inactive or inconclusive.

SMILES	HT1080-NT tox	12-LOX inh	HT1080 IDH1KD tx	DT40 TDP1 CPT	IL1B secr inh	TDP1 cell noCPT
CC(=O)Nc1c(-c2ccccc2)c(C)nn1-c1ccc(C(=O)NCc2ccccn2)cc1	nt	i	nt	nt	nt	nt
O=C(NCc1ccccc1)c1cc(C2CCCCN2C(=O)c2ccccc2)on1 (centres undefined)	i	i	i	18µM	i	13µM
O=C(Nc1ccc(Br)cc1Cl)c1cnccn1	i[9.24 µM]	32µM	?	i	i	i
COCCn1c(C)c(C)c(S(=O)(=O)c2ccc(F)cc2)c1NC(=O)c1cccs1	nt	i	nt	nt	nt	nt
Cc1ccc(S(=O)(=O)/C=C/c2ccccc2)cc1	i	i	i	i	-75.5	i
CCOC(=O)N1CCC(n2c(SCC(=O)Nc3ccccc3OC)nc3ccccc3c2=O)CC1	i	i	i	?	i	?
CCOc1ccc(-c2c(C#N)c(N)nc3sc(C(=O)c4ccccc4)c(N)c23)cc1	i	i	i	?	i	i
CC(C)S(=O)(=O)C1=NSC2=NC(=O)/C(=C\c3ccc(-c4cccc(C(=O)O)c4)o3)C(=N)N21	i	?	i	i	i	i
Cc1ccc(C)c(N(C)S(=O)(=O)c2ccc3[nH]cc(C(=O)NCCN4CCOCC4)c(=O)c3c2)c1	i	i	i	i	-63	?
O=C(CCNc1c(-c2ccc(F)cc2)nc2cnccn12)NC1CCCC1	nt	i	nt	nt	nt	nt
COC(=O)COc1ccc(S(=O)(=O)Nc2cc([N+](=O)[O-])ccc2C)cc1	i	i	i	i	i	i
CCOC(=O)C1(CCc2ccccc2)CCN(Cc2ccc(C(=O)OC)cc2)CC1	i	i	i	?	i	16µM
COc1ccc(C(C(=O)NC(C)(C)C)n2c(COc3ccc(C)cc3)nc3ccccc32)cc1 (centres undefined)	?	i	?	18.4µM	i	?
C=C1C(=O)O[C@H]2[C@H]1CC/C(C)=C\CC[C@@]1(C)O[C@@H]21	nt	nt	nt	2.4µM	nt	2.7µM
CCNC(=O)NC1c2ccccc2CSc2ccccc21 (centres undefined)	i	i	i	i	i	?
CCN(c1ccccc1)S(=O)(=O)c1ccc(Cl)c(C(=O)NCCc2ccc(OC)cc2)c1	i	i	i	18.4µM	i	?
CC(C)(C)c1cc(/C=C/C(=O)O)cc(C(C)(C)C)c1O	nt	8.9µM	nt	nt	nt	nt
CC(c1cccs1)N(C)C(=O)Cc1c[nH]c2ccccc12 (centres undefined)	nt	i	nt	nt	nt	nt
CC(=O)NCCNC(=O)CCc1ncc(-c2ccccc2Cl)o1	nt	i	nt	nt	nt	nt
Cc1cccc(NC(=O)c2cc(C)nc3ccccc23)c1	i	i	i	i	i	i
Cc1ccc(-c2cc(C(=O)OC(C)C(N)=O)c3ccccc3n2)cc1 (centres undefined)	nt	i	nt	nt	nt	nt
CCc1nc2c(OCc3ccc(F)c(F)c3)cccn2c1N(C)C(=O)c1ccc(OC)cc1	i	i	i	16µM	i	23µM
COc1ccc(OC)c(/C=N/NC(=S)NCCc2ccccc2)c1	i	45µM	i	?	i	?
FC(F)(F)c1cccc(-c2noc(CN3CCOCC3)n2)c1	i	i	i	i	i	i
Cc1ccc(CN2C(=O)[C@@H]3C[C@@H](O)CN3C3(CN(Cc4cccc(OC(F)(F)F)c4)C3)C2=O)o1	nt	i	nt	nt	nt	nt
SMILES	HT1080-NT tox	12-LOX inh	HT1080 IDH1KD tx	DT40 TDP1 CPT	IL1B secr inh	TDP1 cell noCPT
Cc1ccc(N2CCN(C3=NC(=O)C(Cc4ccccc4)S3)CC2)cc1 (centres undefined)	i	i	i	29µM	i	23µM
COc1ccccc1-c1ccc2c(c1)C(C)(Cc1ccc(Cl)c(Cl)c1)C(=O)N2 (centres undefined)	?	i	23µM	21µM	i	?
COc1ccc2c(c1)c1c(c(=O)n(-c3ccccc3C)c(=O)n1Cc1ccccc1C)n2C	nt	i	nt	i	nt	i
O=[N+]([O-])c1ccc(Cl)c(CN2CCN(c3ncc(Cc4ccccc4)cn3)CC2)c1	i	i	i	23.1µM	i	16.4µM
COc1ccc(/C=C2\SC(=S)N(CCC(=O)NC3CCCC3)C2=O)cc1OC	i	i	i	?	i	16µM
CC(C)C(NC(=O)c1ccncc1)C(=O)O (centres undefined)	nt	i	nt	nt	nt	nt
CC(=O)c1cccc(NC(=O)c2sc(-n3nc(C)c(CCC(C)C)c3C)nc2C)c1	nt	?	nt	13µM	nt	?
COc1cc(OC)c(NC(=O)CCc2ccccc2)cc1Cl	i	i	i	i	i	i
CC(=O)c1cn(CC(=O)NC2CCCCC2)c2ccccc12	nt	i	nt	nt	nt	nt
CC(O)CNc1nc2c(c(=O)n(C)c(=O)n2C)n1Cc1cccc(F)c1 (centres undefined)	nt	i	nt	nt	nt	nt
C/C(=N\N=C(N)N)c1cccc([N+](=O)[O-])c1	i	?	i	?	i	13µM
COc1ccc(CN=C(C)c2c(C(F)(F)F)[nH]n(-c3nc4ccccc4s3)c2=O)cc1	i	i	i	i	i	?
COc1ccc(-n2nnnc2-c2ccccc2)cc1	5.6µM	i	?	3.7µM	i	2.9µM
Cc1ccc(OCC(=O)Nc2ccc3nc(SCC(=O)N4CCc5ccccc54)sc3c2)cc1	nt	i	nt	i	nt	i
Cc1ccc(Cl)cc1N1CCN(C(=O)COc2ccc3c(c2)CCC3)CC1	?	i	?	i	-72.3	20.6µM
CC1CCN(CCCCOc2ccc(Br)cc2)CC1	i	?	i	?	i	?
Cc1ccc(C(=O)NC(=S)NNC(=O)c2ccc([N+](=O)[O-])cc2)cc1	i	?	i	?	i	15µM
CCCCn1nc(C(=O)Nc2cc(C(F)(F)F)ccc2N2CCOCC2)ccc1=O	i	i	i	23µM	i	3.7µM
CCN(C(=O)CSc1nnc(-c2ccc(Cl)cc2)o1)c1ccccc1	nt	i	nt	?	nt	21µM
CC(=O)Nc1n[nH]c(=S)s1	?	i	?	?	i	i
COc1ccc(Cn2nnnc2CN(Cc2cc3ccc(C)cc3[nH]c2=O)C2CCCC2)cc1	?	i	?	9.2µM	i	13µM
CCC1CN(C(=O)N2CCC(C(=O)NCCc3cc(OC)ccc3OC)CC2)c2ccccc2O1 (centres undefined)	nt	i	nt	16µM	nt	21µM
COC(=O)C(NC(=O)CCc1c(C)nc2cc(-c3cccc(F)c3)nn2c1C)C(C)C (centres undefined)	nt	i	nt	?	nt	18µM
N#CCCCCOc1ccc(-c2ccccc2)cc1	nt	i	nt	nt	nt	nt
